Results on nine molecules are retold here after PubChem BioAssay.

The source made the active and inactive calls. Unless noted, how the calls were made is not given here.

Assay [1] is described as follows: compound effects on lung adenocarcinoma cell viability – A549, calcein-AM fluorescence, 48 h, basal, profiling panel (AID 1162). Further: test concentration not given here. The settings on record: higher = more signal.
Assay [2] in a line: compound effects on differentiated 3T3-L1 adipocyte viability – cell-based, 3T3-L1 adipocytes, calcein-AM fluorescence, 48 h, basal, profiling panel (AID 1163). Further: test concentration not given here. The settings on record: 3T3-L1 adipocytes viability, higher = more signal.
A short description of assay [3]: compound effects on hepatocellular carcinoma cell viability – HepG2, calcein-AM fluorescence, 48 h, basal, profiling panel (AID 1164). Further: test concentration not given here. The settings on record: higher = more signal.
Assay [4] is described as follows: compound effects on multiple myeloma cell viability – MM1S, calcein-AM fluorescence, 48 h, basal, profiling panel (AID 1165).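 Further: viability of MM1S multiple myeloma cells under basal unstimulated conditions; test concentration not given here.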 The settings on record: higher = more signal.
The nature of assay [5]: calcein-AM signal in unstimulated myeloma cells – cell-based, calcein-AM fluorescence, 48 h, PK04 Diversity Set, profiling panel (AID 1166).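 Further: cells grown under basal conditions without added stimulus; test concentration not given here.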 The settings on record: RPMI8226 myeloma viability, higher = more signal.
Assay [6] in a line: JC-1 mitochondrial signal, unstimulated HepG2 cells – cell-based, JC-1 fluorescence, 24 h, 100 nL compound, profiling panel (AID 1167). Further: test concentration not given here. The settings on record: HepG2 mitochondrial potential, higher = more signal.
The nature of assay [7]: JC-1 mitochondrial signal, unstimulated adipocytes – cell-based, JC-1 fluorescence, 3T3-L1 adipocytes, 24 h, 100 nL compound, profiling panel (AID 1168). Further: test concentration not given here. The settings on record: JC-1 mitochondrial fluorescence, higher = more signal, called active from +8 up or from −8 down.
Assay [8] in a line: JC-1 mitochondrial signal, unstimulated myeloma cells – cell-based, JC-1 fluorescence, RPMI8226, 24 h, 100 nL compound, profiling panel (AID 1169). Further: test concentration not given here. The settings on record: JC-1 mitochondrial potential fluorescence, higher = more signal.
The nature of assay [9]: JC-1 mitochondrial signal, unstimulated MM1S myeloma – cell-based, JC-1 fluorescence, 24 h, 100 nL compound, profiling panel (AID 1170). Further: test concentration not given here. The settings on record: MM1S mitochondrial potential, higher = more signal.
Assay [10] in a line: resazurin metabolic signal in A549 cells – cell-based, resazurin fluorescence, 24 h, PK04 Diversity Set, profiling panel (AID 1171). Further: test concentration not given here. The settings on record: A549 viability, higher = more signal, called active from +8 up or from −8 down.
A short description of assay [11]: resazurin metabolic signal in HepG2 cells – cell-based, resazurin fluorescence, 24 h, PK04 Diversity Set, profiling panel (AID 1172). Further: test concentration not given here. The settings on record: HepG2 viability, higher = more signal. (In general: The colour change of resazurin is a common sign of viable cells or microbes.)
Assay [12] is described as follows: budding yeast growth changes without added modifier – OD600, strain BY4716, 24 h, basal condition, primary screen (AID 1173). The settings on record: S. cerevisiae BY4716 growth, OD600, 24 h; higher = more signal, called active from +8 up or from −8 down.
Assay [13] can be described thus: viability profiling in MM1S myeloma cells – cell-based, resazurin fluorescence, basal, 24 h, PK04 Diversity Set, profiling panel (AID 1174). Further: test concentration not given here. The settings on record: higher = more signal, called active from +8 up or from −8 down.
The target in assay [14] is Dihydroorotate dehydrogenase (quinone), mitochondrial (Plasmodium falciparum (isolate 3D7)) (UniProt Q08210). As to the kind of experiment: inhibition of P. falciparum DHODH – biochemical, C-terminal His tag, absorbance 600 nm, primary screen (AID 1175).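 Further: recombinant parasite enzyme with a five histidine tag at its C terminus; test concentration not given here.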 The settings on record: PfDHODH enzyme, DCIP absorbance 600 nm; higher = more signal, called active from +8 up or from −8 down.

Assay [15] in a line: inhibition of PAO1 biofilm formation – strain PAO1, LB-PBS medium, absorbance 600 nm, primary screen (AID 1176). Further: test concentration not given here. The settings on record: P. aeruginosa PAO1 growth/biofilm, A600, 12 h; higher = more signal.
Assay [16] in a line: growth modulation of vineyard yeast isolate – strain RM11-1a, OD600, basal, 24 h, primary screen (AID 1177).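 Further: cultures grown under basal conditions with no added stressor; test concentration not given here.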 The settings on record: S. cerevisiae RM11-1a growth, OD600, 24 h; higher = more signal, called active from +8 up or from −8 down.
Assay [17] can be described thus: growth of efflux-deficient E. coli DRC39 – strain DRC39, OD650, 24 h, E. coli filamentation inducers, primary screen (AID 1178).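 Further: growth measured as culture turbidity by optical density at 650 nm; test concentration not given here.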 The settings on record: E. coli DRC39 acrAB, higher = more signal, called active from +8 up or from −8 down.
Assay [18] in a line: growth of efflux-deficient E. coli DRC39 – strain DRC39, OD650, 48 h, E. coli filamentation inducers, primary screen (AID 1179).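 Further: screen aims at cell division blockers that make cells filament.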 The settings on record: E. coli DRC39 delta-acrAB growth, higher = more signal, called active from +8 up or from −8 down.
A short description of assay [19]: viability profiling in RPMI8226 myeloma cells – cell-based, resazurin fluorescence, basal, 24 h, PK04 Diversity Set, profiling panel (AID 1180).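 Further: RPMI8826 multiple myeloma cell line at 5000 cells per well; test concentration not given here.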 The settings on record: higher = more signal.
The target in assay [20] is E3 ubiquitin-protein ligase XIAP (Homo sapiens) (UniProt P98170). The experiment in a line: small molecules binding XIAP protein – biophysical, small-molecule microarray, fluorescence 635 nm, primary screen (AID 1181).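 Further: score merges 667 nm emission and signal to noise over triplicate slides.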 The settings on record: higher = more signal.
E3 ubiquitin-protein ligase XIAP (Homo sapiens), sequence (P98170 whole entry, looked up): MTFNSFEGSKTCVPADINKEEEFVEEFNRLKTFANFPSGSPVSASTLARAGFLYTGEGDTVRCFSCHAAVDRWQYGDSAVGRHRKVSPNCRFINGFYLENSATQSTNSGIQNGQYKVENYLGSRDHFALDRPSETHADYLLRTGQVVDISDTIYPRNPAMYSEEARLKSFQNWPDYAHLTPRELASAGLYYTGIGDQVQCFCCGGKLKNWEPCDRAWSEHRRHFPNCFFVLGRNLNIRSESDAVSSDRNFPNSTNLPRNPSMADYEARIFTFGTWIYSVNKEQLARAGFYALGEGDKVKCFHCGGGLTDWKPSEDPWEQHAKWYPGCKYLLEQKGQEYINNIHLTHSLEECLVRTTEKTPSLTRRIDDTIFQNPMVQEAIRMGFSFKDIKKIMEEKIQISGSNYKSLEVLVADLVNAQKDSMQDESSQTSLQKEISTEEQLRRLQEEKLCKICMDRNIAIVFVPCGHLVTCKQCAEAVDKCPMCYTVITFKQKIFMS

Dihydroorotate dehydrogenase (quinone), mitochondrial (Plasmodium falciparum (isolate 3D7)), sequence (Q08210 whole entry, looked up): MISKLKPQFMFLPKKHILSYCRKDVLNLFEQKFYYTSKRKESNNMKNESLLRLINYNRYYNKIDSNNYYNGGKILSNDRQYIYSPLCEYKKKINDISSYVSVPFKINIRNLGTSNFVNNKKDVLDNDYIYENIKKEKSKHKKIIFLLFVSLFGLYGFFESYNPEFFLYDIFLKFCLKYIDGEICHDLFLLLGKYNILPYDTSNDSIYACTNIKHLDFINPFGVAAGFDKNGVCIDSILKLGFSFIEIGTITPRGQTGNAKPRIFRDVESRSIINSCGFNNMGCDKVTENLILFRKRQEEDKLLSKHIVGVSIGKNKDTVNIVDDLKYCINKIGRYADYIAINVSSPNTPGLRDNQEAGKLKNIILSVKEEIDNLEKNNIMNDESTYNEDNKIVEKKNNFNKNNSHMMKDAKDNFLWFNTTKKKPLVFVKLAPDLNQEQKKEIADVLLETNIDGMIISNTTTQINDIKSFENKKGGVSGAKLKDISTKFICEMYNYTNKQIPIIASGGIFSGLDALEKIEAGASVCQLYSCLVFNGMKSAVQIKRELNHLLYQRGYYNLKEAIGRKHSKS

Consider `O=C1OCCC=C[C@H]2OC34C=CCN(c5ccc(Cl)cc5)C(=O)[C@H]3N(CCCCCCO)C(=O)[C@@H]4C12` (stereo not given in full), for which the z-score in [1] was 1.26; in assay [2] it was -0.043; in [3], 1.21; in [4], 1.69; in [5] it was -1.1; in assay [6], 1. For the same molecule, the z-score in [7] is 0.335 (inactive); in assay [8], -0.0541; in [9], 1.34; in assay [10], 0.97 (inactive); in [11], 0.546; in [12], -0.247 (inactive). Besides, the z-score was 1.35 (inactive) in [13]; -0.786 (inactive) in assay [15]; 0.311 (inactive) in assay [16]; 1.38 (inactive) in assay [17]; 1.74 (inactive) in [18]; 1.23 in assay [19]. Further, the composite z-score was -0.477 (inactive) in assay [14] and -0.474 in assay [20].
For `NC(=O)[C@H]1[C@@H]2C(=O)O[C@@H](c3ccccc3)[C@@H](c3ccccc3)N2[C@@H](c2ccc(O)cc2)[C@]12C(=O)Nc1ccccc12`, the z-score in [1] was -0.265; in [2], -0.712; in assay [3] it was 0.872; in assay [4] it was 0.519; in [5] it was -0.544; in assay [6], -0.288. The z-score in assay [7] is -0.243 (inactive); in assay [8], -0.309; in [9], -0.371; in [10], -0.189 (inactive); in assay [11], -0.367; in [12] it was -0.376 (inactive). Further, the z-score in assay [13] is 0.0279 (inactive); in assay [15] it was 0.0332 (inactive); in [16], 0.575 (inactive); in [17] it was -0.145 (inactive); in assay [18], 0.0129 (inactive); in assay [19] it was 0.417. In addition, the composite z-score is 0.0023 (inactive) in assay [14] and -0.0559 in [20].
For the molecule `O=c1cccc(-c2ccc(F)cc2)o1`, the z-score is -0.562 in assay [1]; 0.616 in assay [2]; -0.606 in assay [3]; -0.0871 in assay [4]; -0.913 in [5]; 0.0366 in assay [6]. Besides, the z-score was 0.5 (inactive) in assay [7]; 0.036 in assay [8]; -0.0644 in assay [9]; -0.0964 (inactive) in assay [10]; 0.0278 in assay [11]; -0.576 (inactive) in assay [12]. For the same molecule, the z-score is 0.306 (inactive) in [13]; -0.088 (inactive) in [15]; 0.18 (inactive) in assay [16]; -0.561 (inactive) in [17]; -0.165 (inactive) in assay [18]; -0.739 in assay [19]. For the same molecule, the figures for the composite z-score in assay [14] and in assay [20] were -0.555 (inactive) and -0.167, respectively.
For the molecule `CC(C)(C)OC(=O)CC[C@]12N=C(c3ccc(OCCCO)cc3)O[C@H]1c1ccccc1N(Cc1ccccc1)C2=O`, the z-score in assay [1] is 0.413; in assay [2], 0.709; in assay [3] it was 0.909; in assay [4] it was -2.74; in assay [5] it was -4.27; in [6] it was 0.0521. Besides, the z-score was 1.16 (inactive) in [7]; -1.2 in [8]; -0.0831 in assay [9]; 1.66 (inactive) in [10]; 0.851 in assay [11]; 0.342 (inactive) in [12]. Besides, the z-score is -0.922 (inactive) in [13]; 0.95 (inactive) in assay [15]; 2.29 (inactive) in [16]; 1.1 (inactive) in assay [17]; 0.124 (inactive) in assay [18]; -1.55 in assay [19]. Further, the values for the composite z-score in [14] and in [20] were -0.316 (inactive) and 0.0968, respectively.
In the case of `C#C[C@@H](CC)O[Si](C#CCCCC#N)(C(C)C)C(C)C`, the z-score is -0.533 in assay [1]; -0.87 in assay [2]; -0.168 in assay [3]; -3.16 in assay [4]; -0.501 in [5]; -0.626 in [6]. The z-score was 0.117 (inactive) in assay [7]; -0.45 in assay [8]; -1.73 in [9]; -0.0413 (inactive) in [10]; -0.276 in [11]; -17.4 (active) in assay [12]. The z-score is -0.651 (inactive) in assay [13]; 0.113 (inactive) in [15]; -2.5 (inactive) in [16]; 0.0725 (inactive) in assay [17]; 0.173 (inactive) in assay [18]; -0.221 in assay [19]. The figures for the composite z-score in [14] and in [20] were -1.06 (inactive) and -0.142, respectively.
Turning to `CC(CO)N1C(=O)[C@@H]2[C@H]3C(=O)OCC=C[C@H]3OC23C=CCN(c2ccc(Cl)cc2)C(=O)[C@@H]13` (stereo not given in full), the z-score in assay [1] is 0.0473; in assay [2], 0.311; in assay [3], 0.336; in [4] it was 0.829; in assay [5] it was -0.485; in [6], -0.321. In addition, the z-score in assay [7] was -0.574 (inactive); in [8], -0.818; in [9] it was 0.0977; in assay [10], 0.957 (inactive); in assay [11], 0.909; in [12] it was -0.414 (inactive). For the same molecule, the z-score was 0.675 (inactive) in assay [13]; -0.897 (inactive) in assay [15]; 0.0289 (inactive) in assay [16]; 0.864 (inactive) in [17]; 0.734 (inactive) in [18]; 0.282 in assay [19]. Further, the composite z-score was -0.647 (inactive) in assay [14] and -0.394 in [20].
Take `C=CCC(OC(C)=O)[C@@H]1[C@@H](N(Cc2ccc(-c3cccc(C(F)(F)F)c3)o2)C(=O)Cc2ccc(OC)cc2)c2cc(OCCCO)ccc2N1C(=O)Cc1ccc2ccccc2c1` (stereo not given in full): the z-score in assay [1] was 0.553; in assay [2], 1.78; in [3], 0.73; in assay [4], -0.499; in [5], -1.14; in [6], 1.94. The z-score in [7] is -0.3 (inactive); in assay [8], 0.114; in [9], 0.296; in assay [10], -0.674 (inactive); in [11], -0.43; in assay [12], -0.753 (inactive). For the same molecule, the z-score is 0.0919 (inactive) in [13]; -0.628 (inactive) in assay [15]; 0.132 (inactive) in [16]; 0.532 (inactive) in [17]; 0.279 (inactive) in [18]; -0.224 in assay [19]. The figures for the composite z-score in assay [14] and in assay [20] were 1.02 (inactive) and -0.0286, respectively.
Regarding `COCCOC(=O)N1C(=O)[C@@]2(c3cc(C#CCNC(N)=O)ccc31)[C@H](c1ccc(OCCO)cc1)N1[C@H](c3ccccc3)[C@H](c3ccccc3)OC(=O)[C@H]1[C@@H]2C(=O)NC[C@H](O)c1ccccc1`, the z-score in [1] is -1.31; in assay [2], 0.494; in assay [3] it was -0.542; in [4], -0.193; in [5], -0.158; in assay [6], -1.49. Further, the z-score was 0.17 (inactive) in assay [7]; 0.235 in assay [8]; -0.391 in assay [9]; 0.32 (inactive) in [10]; 0.637 in assay [11]; 1.82 (inactive) in [12]. Also, the z-score in [13] is 0.0592 (inactive); in [15] it was 2.18 (inactive); in assay [16], 1.54 (inactive); in assay [17] it was 0.48 (inactive); in assay [18], -0.532 (inactive); in [19] it was -0.45. The composite z-score was -1.88 (inactive) in [14] and -0.153 in assay [20].
Turning to `C=CCC(OC(C)=O)[C@@H]1[C@@H](N(Cc2ccc(-c3cccc(C(F)(F)F)c3)o2)C(=O)c2ccc(C)cc2)c2cc(OCCCO)ccc2N1C(=O)Cc1ccc(OC)cc1` (stereo not given in full), the z-score was 1.22 in assay [1]; 0.608 in assay [2]; 2.12 in [3]; -0.155 in assay [4]; 0.002 in assay [5]; 3.98 in [6]. In addition, the z-score is 0.557 (inactive) in assay [7]; -0.245 in [8]; -0.83 in assay [9]; 1.25 (inactive) in [10]; 0.91 in assay [11]; -0.455 (inactive) in assay [12]. The z-score in assay [13] is 0.104 (inactive); in assay [15], -0.194 (inactive); in assay [16], 0.74 (inactive); in assay [17], 0.145 (inactive); in assay [18], 1.11 (inactive); in [19], 1.11. Further, the composite z-score in assay [14] was -1.55 (inactive); in [20], 0.0871.
